From PubChem
Rows were chosen to be rich in hits. Some 12% of all compounds tested hit in one or more screens of this group.
Pf growth 48h: Primary qHTS for delayed death inhibitors of the malarial parasite plastid, 48 hour incubation | AID 504832, 2011 | P. falciparum luciferase growth in erythrocytes, 48 h | Potency, µM (highest dose often 28.7 µM), usual class: inhibitors | 5.9% of 310,000 active
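Firefly luciferase activity from engineered P. falciparum reports growth; inhibitors lower the luminescent signal. Cultures contained 2% hematocrit erythrocytes at 0.1% final parasitemia.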
Sm TGR block: qHTS Assay for the Inhibitors of Schistosoma Mansoni Peroxiredoxins | 3% of 360,000 active | Potency, µM (titrated, usually from 114 µM), most hits filed as inhibitors | Schistosoma mansoni thioredoxin glutathione reductase (TGR), Q962Y6 | AID 485364, 2010 | purified TGR, DTNB reduction, TNB absorbance 405 nm; further: nearly all actives have a fitted effect of over 60% in size
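TGR 20 nM + NADPH 100 uM (dispensed conc.), cpd preinc 15 min RT; start with NADPH (500 uM addition) then DTNB (15 mM addition). Kinetic TNB absorbance, 405 nm filter. Four-parameter Hill fit across titration.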
SARS PLpro yeast: qHTS of Yeast-based Assay for SARS-CoV PLP; S. cerevisiae expressing SARS-CoV PLpro, growth rescue; Potency, µM (highest dose often 32.9 µM), most hits filed as activators; 0.19% of 330,000 active; AID 485353, 2010; calls by dose curve; further: nearly all actives have a fitted effect of over 55% in size
Pf growth 96h: Primary qHTS for delayed death inhibitors of the malarial parasite plastid, 96 hour incubation | P. falciparum luciferase reporter growth, 96 h | Potency, µM (doses to about 28.7 µM), actives largely listed as inhibitors | 6.9% of 320,000 active | AID 504834, 2011
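Erythrocytes infected with luciferase-expressing P. falciparum were dispensed at 2% hematocrit and 0.05% parasitemia (final), then incubated with compounds 96 hours at 37 C in 5% CO2. Luminescence after detection reagent addition reported growth.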
AmpC inh detg: qHTS Inhibitors of AmpC Beta-Lactamase (assay with detergent); P00811; AmpC hydrolysis of nitrocefin, absorbance 480 nm, 0.01% Triton; Potency, µM (series often up to 114 µM), hits mostly inhibitors; 0.041% of 370,000 active; AID 485294, 2010; further: nearly all actives have a fitted effect of over 25% in size
Target sequence (P00811 whole entry, looked up): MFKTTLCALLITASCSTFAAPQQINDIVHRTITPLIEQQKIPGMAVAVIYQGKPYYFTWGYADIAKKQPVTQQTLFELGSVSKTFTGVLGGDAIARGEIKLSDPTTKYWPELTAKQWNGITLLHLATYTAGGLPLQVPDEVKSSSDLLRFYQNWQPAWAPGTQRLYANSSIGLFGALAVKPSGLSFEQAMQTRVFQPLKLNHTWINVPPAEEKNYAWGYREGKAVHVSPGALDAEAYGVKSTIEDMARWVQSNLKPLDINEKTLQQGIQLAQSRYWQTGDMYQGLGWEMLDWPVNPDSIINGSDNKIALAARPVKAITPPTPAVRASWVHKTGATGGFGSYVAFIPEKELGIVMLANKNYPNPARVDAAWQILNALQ
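AmpC (5.3 nM in the dispensed reagent) in 20 mM phosphate pH 7.0 with 0.01% (detergent screen) or 0.0001% Triton X-100 was preincubated with compounds for 15 min at room temperature. Nitrocefin was then added from an 800 uM solution, and hydrolysis was followed at 480 nm.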
AmpC inh no detg: qHTS Inhibitors of AmpC Beta-Lactamase (assay without detergent); P00811; AmpC nitrocefin hydrolysis, absorbance 480 nm, 0.0001% Triton; Potency, µM (top dose mostly 57.1 µM), most hits filed as inhibitors; 0.52% of 330,000 active; AID 485341, 2010; further: nearly all actives have a fitted effect of over 20% in size
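20 mM phosphate pH 7.0 + 0.01% (detergent screen) or 0.0001% Triton X-100; 5.3 nM AmpC reagent; cpd preinc 15 min RT; nitrocefin (800 uM stock) to start; A480 q20 s × 4 min; Activity was normalised to no-enzyme and no-compound control wells.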
Numbers stand for hits; i = inactive; ? = inconclusive; nt = not tested or not shown; [ ] = dose if it differs, or a comment. Unless noted, the call rests on the fitted dose curve; in most records, active means well fitted curve in the direction sought with a large enough effect; inconclusive means small, poorly fitted or top-dose-only effect, or another doubt; inactive means no such curve, though single readings can be large; an effect the other way counts as inactive or inconclusive.

SMILES | Pf growth 48h | Sm TGR block | SARS PLpro yeast | Pf growth 96h | AmpC inh detg | AmpC inh no detg
COc1ccc(-n2nc(C(=O)N3CCN(c4cccc(C)c4C)CC3)c3c4ccccc4n(C)c3c2=O)cc1Cl | nt | i | nt | nt | i | nt
C=CCc1cccc([C@@H]2[C@@H](C)CC[C@H]3C(=O)N4[C@@H](c5cc(OC)c(OC)c(OC)c5)c5[nH]c6ccccc6c5C[C@H]4C(=O)N23)c1 | 4.1µM | i | i | ? | ? | i
O=C(Nc1ccccc1N1CCCC1)c1ccc(Cl)c(S(=O)(=O)N2CCOCC2)c1 | 11.7µM | i | i | 8.28µM | i | i
Oc1cc2c(cc1CN1CCN(c3ncccn3)CC1)OCO2 | i | 1µM | i | i | i | i
O=C(COc1cccc(C(F)(F)F)c1)NNC(=O)Cc1ccc(S(=O)(=O)N2CCOCC2)s1 | 13µM | i | i | ? | i | i
CC(NC(=O)c1ccc(-c2ccccc2)cc1)C(c1ccccc1)N1CCOCC1 (centres undefined) | 7.4µM | i | i | 10µM | i | i
Cc1ccc(C)c(NC(=S)N2CCN(c3ccccn3)CC2)c1 | i | i | i | ? | i | i
CCN(CC)c1ccc(N)cc1S(=O)(=O)Nc1ccccc1OC | i | i | i | i | i | i
Cc1cc2cc(CN(CC3CCCO3)C(=S)Nc3ccccc3)c(=O)[nH]c2cc1C (centres undefined) | 12µM | i | i | i | i | i
Cc1cc(N)n(-c2ccc(C(=O)O)cc2)n1 | i | nt | i | ? | i | i
CCOc1ccc2nc(Cl)c(C3CC(c4ccco4)=NN3S(=O)(=O)c3ccccc3)cc2c1 (centres undefined) | ? | i | i | 7.4µM | i | i
CC(C)C(=O)N1CCN(c2nc(-c3ccccc3)c3c(c2C#N)CCCC3)CC1 | nt | i | i | 8.28µM | ? | i
CCC(C)NC(=O)CSc1nc2c(sc(=S)n2Cc2ccco2)c(=O)n1-c1ccccc1 (centres undefined) | nt | i | i | i | i | i
O=c1c2c3c(sc2n(CCN2CCCCC2)c(=O)n1Cc1ccco1)CCCCC3 | nt | i | i | 2.62µM | i | i
O=C(CCc1ccc(S(=O)(=O)N2CCOCC2)cc1)Nc1nc(COc2ccccc2)cs1 | 12µM | i | i | nt | i | i
Fc1cccc(NCc2cccn2-c2nnc(N3CCOCC3)s2)c1 | nt | i | nt | nt | i | nt
CCOc1ccc(-c2[nH]ncc2-c2ccc(Cl)cc2)c(O)c1 | 8.3µM | i | i | 3.3µM | i | i
Cn1c(/C=C/c2ccccc2)nc2ccccc21 | i | i | i | i | i | i
CC(C)c1ccc(/C=N/NC(=O)c2c(Cl)cnn2C)cc1 | i | i | i | i | ? | i
O=C(Nc1ccccc1Cl)Nc1ccnn1C1CCN(C(=O)CCN2CCCO2)CC1 | i | i | i | i | i | i
CCN(CC)c1nn2c(=O)c(C(=O)NCc3cccc(C)c3)cnc2s1 | nt | i | nt | nt | i | nt
COC1=C(N)C(=O)c2nc(-c3nc(C(=O)O)c(C)c(-c4ccc(OC)c(OC)c4O)c3N)ccc2C1=O | 0.052µM | i | i | 0.019µM | i | i
CCc1ccc(Nc2cc(C)nc3ncnn23)cc1 | 3.3µM | i | i | i | i | i
COc1ccc(-n2cc(CNCCc3ncc(C)[nH]3)c(-c3ccccc3Cl)n2)cc1 | i | ? | i | ? | i | i
O=C(Cn1c(=O)n(-c2ccccc2)c(=O)c2sccc21)NCc1ccccc1 | i | i | i | i | ? | i
SMILES | Pf growth 48h | Sm TGR block | SARS PLpro yeast | Pf growth 96h | AmpC inh detg | AmpC inh no detg
CC(=O)c1c(C)[nH]c(C(=O)CSc2nnc(-c3ccco3)n2Cc2ccccc2)c1C | ? | 39.8µM | i | 0.0586µM | ? | i
Cc1ccc(C(=O)NCCC2=CCCCC2)cc1S(=O)(=O)N1CCOCC1 | 11.7µM | i | i | ? | ? | i
Cc1cc(C)n(C(=O)c2ccc(Cl)c(F)c2F)n1 | i | nt | i | 9.28µM | i | i
CC(C)CCNC(=O)c1ccc2c(c1)NC(=O)C(CS(=O)(=O)Cc1cccc(Br)c1)N2 (centres undefined) | nt | 50µM | nt | nt | i | nt
Cc1c(Cl)cccc1NC(=O)CCS(=O)(=O)c1ccc2c(c1)CC(C)N2C(=O)C1CC1 (centres undefined) | nt | i | nt | nt | i | nt
Cc1[nH]c2ccccc2c1Cc1nnc(SCC(N)=O)o1 | i | 45µM | i | i | ? | i
O=C(COC(=O)c1cc([N+](=O)[O-])ccc1N1CCOCC1)c1ccc(Br)cc1 | ? | i | i | i | i | i
Cc1cccc(NC(=O)C2CCCN2S(=O)(=O)c2ccc3nc(-c4ccccc4)[nH]c3c2)c1 (centres undefined) | nt | i | nt | nt | i | nt
CC1(C)Cc2nc3oc4c(NCc5ccccc5)ncnc4c3cc2CO1 | i | i | i | i[5.75 µM] | i | i
O=C1CC(Nc2ccc(N3CCOCC3)cc2)C(=O)N1c1ccccc1 (centres undefined) | i | 35µM | i | nt | i | i
Cc1ccc(/C=C(\C#N)C(=O)NCC2CCCO2)o1 (centres undefined) | i | i | i | i | i | i
Cc1ccc2nc3c(cc(C(N)=S)c(=N)n3CCCOC(C)C)c(=O)n2c1 | 12µM | i | i | 1.5µM | i | i
CC(=O)OCC(=O)[C@@]1(O)[C@H](C)C[C@H]2[C@@H]3CCC4=CC(=O)C=C[C@]4(C)[C@@]3(F)[C@@H](O)C[C@@]21C | i | i | i | i | i | i
O=C(Oc1c(-c2ccccc2)oc2ccccc2c1=O)c1ccccc1 | i | i | i | ? | ? | i
Cc1ccc(C(=O)O)cc1S(=O)(=O)N1CCOCC1 | i | i | i | 8.28µM | i | i
CCOC(=O)CSc1nc2c(sc(=S)n2Cc2ccco2)c(=O)n1-c1ccc(F)cc1 | 10µM | i | i | i | i | i
